# ALDH1A1 inh: ALDH1A1 (human) enzyme inhibition; P00352; AID 1030; Potency, µM (highest dose often 75.3 µM), without a hit: at the highest dose activity, negative = inhibition, hits mostly inhibitors; 220,000 tested, 7.3% active; Purified ALDH1A1, NADH fluorescence, propionaldehyde substrate;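 note: potency is the fitted concentration of half-maximal effect; plate controls were no enzyme wells and a reference inhibitor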
# 12-hLO inh: blocks human 12-lipoxygenase activity; P18054; purified 12-hLO, xylenol orange hydroperoxide absorbance; Potency, µM (highest dose often 57.1 µM), for inactives: at the top dose activity change, negative = inhibition, usual class: inhibitors; 150,000 tested, 0.12% active; AID 1452; active = well fitted curve in the direction sought with a large enough effect; inconclusive = small, poorly fitted or top-dose-only effect, or another doubt; inactive = no such curve, though single readings can be large; an effect the other way counts as inactive or inconclusive; note: potency is the fitted concentration of half-maximal effect; nearly all actives have a fitted effect of over 55% in size
#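 Hydroperoxide formation by human 12-lipoxygenase from 40 uM arachidonic acid was followed colorimetrically via ferric-xylenol orange complex, using the 573/405 nm absorbance ratio. Enzyme concentration was 150 nM, with 30 min reaction at room temperature.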
# IMPase inh: cell-permeable inhibitors of inositol monophosphatase (IMPase); CHO-M1 cells, IP1 accumulation, HTRF TR-FRET ratio; 120,000 tested, under 10 active; P97697; inhibition (IP1 accumulation), % at 46.1 µM; AID 901; active = well fitted curve in the direction sought with a large enough effect in the signal ratio, not every such curve was filed as active; inconclusive = small, poorly fitted or top-dose-only effect, or a change in a side signal; inactive = no such curve, though single readings can be large or run the other way; the % refers to the signal ratio;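 note: cells stimulated with carbachol in lithium chloride buffer; plate controls were DMSO basal wells for no effect and reference inhibitor wells for full effect; higher means more IMPase inhibition seen as more IP1 and lower FRET ratio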
# Target sequence (P97697 whole entry, looked up): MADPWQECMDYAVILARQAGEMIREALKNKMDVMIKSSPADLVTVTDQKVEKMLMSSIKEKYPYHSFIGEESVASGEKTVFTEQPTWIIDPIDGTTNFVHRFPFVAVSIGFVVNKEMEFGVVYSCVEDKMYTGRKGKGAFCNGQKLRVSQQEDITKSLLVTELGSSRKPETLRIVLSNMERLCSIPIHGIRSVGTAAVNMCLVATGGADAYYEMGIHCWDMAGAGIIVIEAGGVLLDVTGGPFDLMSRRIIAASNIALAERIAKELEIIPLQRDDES
#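 Elevated IP1 in lysates lowers TR-FRET signal (665/620 ratio and 620 channel reported). Cells were CHO-M1, given carbachol (50 uM as added) plus 50mM LiCl, pH 7.4, 30 min, 37C; compounds titrated up to 46 uM; AC50 by Hill equation.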
# PNC assembly inh: blocks assembly of the perinucleolar compartment; activity change (PNC), negative = inhibition, % at 10 µM; 140,000 tested, 3.1% active; PC3M PTB-GFP, PNC prevalence imaging, 16 h; stronger effect = lower value;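 active = readout at or below -70, meaning at least 70% loss of cells showing the perinucleolar compartment, a nuclear body marking cancer cells; inconclusive = readout between -30 and a set limit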;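 note: plate controls were DMSO wells for no effect and camptothecin positive control wells for full effect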
#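 Read-out is percentage of cells bearing a perinucleolar compartment, from automated 20x imaging of fixed, Hoechst-stained PC3M PTB-GFP cells. Cells were seeded 4 h, then exposed 16 h to compound (23 nl of library stock) in duplicate plates.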
# HPGD inh: inhibitors of human 15-hydroxyprostaglandin dehydrogenase (HPGD); purified HPGD, NADH fluorescence kinetic, PGE2 substrate; 150,000 tested, 4.3% active; P15428; AID 894; Potency, µM, for inactives: at the top dose activity change, negative = inhibition, hits mostly inhibitors; note: potency is the fitted concentration of half-maximal effect
# Target sequence (P15428 whole entry, looked up): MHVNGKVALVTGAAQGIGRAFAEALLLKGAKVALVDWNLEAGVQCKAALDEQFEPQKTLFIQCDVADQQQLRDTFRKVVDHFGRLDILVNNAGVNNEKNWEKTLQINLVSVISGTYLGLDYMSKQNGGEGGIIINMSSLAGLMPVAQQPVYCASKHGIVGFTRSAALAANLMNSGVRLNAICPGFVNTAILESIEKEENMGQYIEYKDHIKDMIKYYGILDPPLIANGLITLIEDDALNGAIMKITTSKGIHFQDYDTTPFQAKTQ
#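 NADH formation kinetics: reaction with 30 uM PGE2 and 1 mM NAD+ (final), 20 nM enzyme, Tris-HCl pH 8 with Tween 20, after 15 min compound preincubation at room temperature. Fluorescence change, last versus first of five reads.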
# IMPase Li inh: IMPase inhibition in cells with lithium potentiation | CHO-M1 cells, IP1 TR-FRET (IP-One), carbachol + lithium | Potency, µM (doses to about 59.4 µM), for the others: at the top dose activity, negative = IMPase inhibition, usual class: inhibitors | 210,000 tested, 0.35% active | AID 1457; active = well fitted curve in the direction sought with a large enough effect; inconclusive = small, poorly fitted or top-dose-only effect, or another doubt; inactive = no such curve, though single readings can be large; an effect the other way counts as inactive or inconclusive;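 note: IP1 builds up when IMPase is blocked and the TR-FRET signal falls; potency is the fitted concentration of half-maximal effect; plate controls were basal vehicle for no effect and high inhibitor control for full effect; nearly all actives have a fitted effect of over 50% in size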
#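 CHO-M1, 2000 cells/well, 16–30 h culture; cpd + low Li+, 30 min 37C; lysis with d2-IP1/Eu-anti-IP1 Ab, 10 min RT; TR-FRET 665/620 ratio and 620 channel; AC50 via Hill.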
# * marks the source's active call; other numbers are inactive results; ? = inconclusive; . = no result shown; [ ] = remark or other dose. Most compounds without a hit are left out; they make up all but 11% or so of the library. Unless noted, calls come from the whole dose curve; as a rule, active = well fitted inhibition curve with a large enough effect (not every such curve was filed as active); inconclusive = small, poorly fitted or top-dose-only effect, or another doubt; inactive = no such curve, though single readings can be large or run the other way. Unless noted, % is set by controls: 0 for no effect and ±100 for the full control effect.
SMILES,ALDH1A1 inh,12-hLO inh,IMPase inh,PNC assembly inh,HPGD inh,IMPase Li inh
O=C(CSc1nnc(-c2ccco2)n1Cc1ccccc1)NC(=O)NCc1ccccc1,-13%,-10%,-2,-92*,-10%,8%[38.3 µM]
O=[N+]([O-])c1ccc(C(=S)N2CCCC2)cc1,?,.,.,.,.,0%
O=C(OCC(=O)N1CCCC1)c1ccc(NS(=O)(=O)c2cccs2)cc1O,?,.,.,.,.,-4%
O=C(CSCc1ccc(F)cc1)NC1CCCC1,-5%,-3%,-6,-1,-19%,-6%[38.3 µM]
O=c1cc(-c2cccc(-c3ccc(C(F)(F)F)cc3)c2)c2cc3c(cc2o1)OCO3,?,-2%[0.00818 µM],.,.,-12%,5%
COc1ccc(NCc2cc3ccccc3[nH]c2=O)cc1,7.9µM*,-14%,12,?,.,.
Cc1nn(CCc2nn[nH]n2)c2nc(-c3ccc(C4CCCCC4)cc3)cc(C(F)(F)F)c12,?,.,.,.,.,22%
CN(C)CCC(=O)[C@@]1(O)CC[C@H]2[C@H]3CC=C4C[C@@H](O)CC[C@]4(C)[C@H]3CC[C@]21C,0.32µM*,-1%[11.4 µM],.,.,-11%,-5%
O=c1[nH]c2cc3c(cc2cc1CN(Cc1cccnc1)Cc1nnnn1Cc1ccco1)OCCO3,?,-9%,-4,33,?,26%[38.3 µM]
Cn1nc(C(=O)NC2CCCCCC2)ccc1=O,?,-4%,4,20,-11%,-9%[38.3 µM]
CN1CCN(S(=O)(=O)c2ccc(NC(=S)NC(=O)C(C)(C)C)cc2)CC1,32µM*,.,.,.,.,4%
CCCOC1(C(F)(F)F)NC(=O)N(c2cccc(Cl)c2)C1=O (stereo not given),.,.,5,.,.,.
COc1ccc(-c2nc3cc(NC(=O)c4ccc(C)cc4)ccc3o2)cc1Cl,.,.,-1,.,.,.
CCOC(=O)c1[nH]c(C)c(C(=O)NC2CCCC2)c1C,2%,6%,-7,9,18µM*,-5%[38.3 µM]
Cc1csc2ncc(C(=O)Nc3ccon3)c(=O)n12,?,4%,-16,351,?,0%
CC(=O)n1cc([C@@H]2C=C(C(=O)N3CCN(Cc4ccccc4)CC3)O[C@H](OCc3ccc(CO)cc3)C2)c2ccccc21,16µM*,.,.,.,.,10%
O=C(Nc1nc(-c2ccccc2)cs1)c1ccc2c(=O)n3c(nc2c1)CCCCC3,28µM*,-2%,1,-3,.,.
[N-]=[N+]=Nc1ccc(C(=O)CSC[C@H](NC(=O)CC[C@H](N)C(=O)O)C(=O)NCC(=O)O)cc1,7%,.,.,.,-7%,2%
CCOc1ccc(S(=O)(=O)NCCSCc2ccco2)cc1,2.8µM*,-5%,2,?,-22%,30%[38.3 µM]
CC1(C)CNC(=O)c2sc(NC(=O)c3ccccc3Cl)nc2C1,13µM*,.,.,.,.,-7%
Cc1nn(-c2ccccc2)c(OC(=O)c2ccc(F)cc2)c1S(=O)(=O)c1ccccc1,.,.,7,.,.,.
Cc1cc(NC(=O)CSc2nc3ccccc3[nH]2)no1,10%,-3%,-5,?,-16%,15%
CCC(=O)Nc1ccc(C(=O)CSc2nnc(-c3ccc(O)cc3)n2CC2CCCO2)cc1 (stereo not given),25µM*,-2%,-4,?,-7%,13%[38.3 µM]
Cc1ccc(N2C(=O)C3C(C2=O)C(C(=O)c2ccc(Cl)cc2)N2CCCC32)cc1 (stereo not given),?,?,-7,?,-23%,6%[38.3 µM]
Cc1ccc(CSCC(=O)Nc2ccc3c(c2)OCO3)cc1,7.9µM*,-8%,6,-3,-26%,38%[38.3 µM]
CC(=O)c1ccc(NC(=O)Oc2ccccc2)cc1,3%,5%,2,-23,-12%,17%[38.3 µM]
O=C(NC(c1ccccc1)c1ccccc1)c1cccc(S(=O)(=O)NCc2ccccc2)c1,4.5µM*,-1%,.,22,-14%,3%
COc1ccc(N)cc1C#N,?,5%,2,24,-14%,3%[38.3 µM]
